KinaseGlo FLuc: counter-screen: inhibitors of Kinase-Glo firefly luciferase; 0.28% of 200,000 active; Potency, µM (highest dose often 38.3 µM), without a hit: top-dose activity change, negative = inhibition, usual class: inhibitors; Kinase-Glo luciferase, ATP luminescence, 8 min; Q27757; also: % is scaled to controls: 0 for no effect and ±100 for the full control effect; nearly all actives have a fitted effect of over 60% in size
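Light output from Kinase-Glo luciferase with luciferin and 10 uM ATP in 50 mM imidazole pH 7.2, KCl, MgCl2, Tween 20, BSA; compound pin-delivered, 8-min ambient incubation, then luminescence read.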
ELG1 genotox: genotoxicity induction in ELG1-luciferase HEK293T cells. HEK293T ELG1-luciferase reporter, luminescence, 16 h. Potency, µM (titrated, usually from 46 µM), for the others: top-dose activity change, positive = activation, usual class: activators. 1.3% of 330,000 active; also: % of control where 0% means no effect; nearly all actives have a fitted effect of over 60% in size
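Luminescence read-out: rising ELG1-luciferase signal, reflecting elevated ELG1 protein under genetic stress, flags genotoxic compounds. Cells were treated for 16 hr at 37 °C before ONE-Glo detection.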
NPC1 prom act: activates the NPC1 promoter | Huh7 NPC1 promoter luciferase reporter, 24 h | Potency, µM (series often up to 9.22 µM), without a hit: at the highest dose activation, actives largely listed as activators | 2.4% of 320,000 active | AID 485313; also: % of control where 0% means no effect; nearly all actives have a fitted effect of over 60% in size
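Luminescence read-out of NPC1 promoter-driven luciferase in stably transfected Huh7 cells; compounds delivered in DMSO and left 24 h at 37C, 5% CO2, qHTS titration format.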
SMN2 splice enh: enhancers of SMN2 splice variant expression | 2.8% of 210,000 active | HEK293 SMN2-luciferase splicing reporter, luminescence, 30-36 h | AID 1458 | Potency, µM (series often up to 46.1 µM), inactives show at the top dose activity change, positive = activation, actives largely listed as activators; also: % of control where 0% means no effect; nearly all actives have a fitted effect of over 55% in size
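HEK293 cells carry an SMN2 minigene-luciferase reporter in which exon 7 inclusion puts luciferase in frame. Cells were seeded at 2000 cells/well, attached for 10-12 hours, then exposed to compounds for 30-36 hours at 37C before ONE-Glo luminescence.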
FLuc modulator: inhibits or activates purified firefly luciferase, miR-21 counter-screen | P08659 | purified FLuc, Km substrates, luminescence inhibition | Potency, µM (doses to about 57.5 µM), for the others: at the highest dose activity change, negative = inhibition, most hits filed as inhibitors | 6.9% of 360,000 active;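 also: plate controls were vehicle for no effect and reference inhibitor for full effect; nearly all actives have a fitted effect of over 55% in size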
Target sequence (P08659 whole entry, looked up): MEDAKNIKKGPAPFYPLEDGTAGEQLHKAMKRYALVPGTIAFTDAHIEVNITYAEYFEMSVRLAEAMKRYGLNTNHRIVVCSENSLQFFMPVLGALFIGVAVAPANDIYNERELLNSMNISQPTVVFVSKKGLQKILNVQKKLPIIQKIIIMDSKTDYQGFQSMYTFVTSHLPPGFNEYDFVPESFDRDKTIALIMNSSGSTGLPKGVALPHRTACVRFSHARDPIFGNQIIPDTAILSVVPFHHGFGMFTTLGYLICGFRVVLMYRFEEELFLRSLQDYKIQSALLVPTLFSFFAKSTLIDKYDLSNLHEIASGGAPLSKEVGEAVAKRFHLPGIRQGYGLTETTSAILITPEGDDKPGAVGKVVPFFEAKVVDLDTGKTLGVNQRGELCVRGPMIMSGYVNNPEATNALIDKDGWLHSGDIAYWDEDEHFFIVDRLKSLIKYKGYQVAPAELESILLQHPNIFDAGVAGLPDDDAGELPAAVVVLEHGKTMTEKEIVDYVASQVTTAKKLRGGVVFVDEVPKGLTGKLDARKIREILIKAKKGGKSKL
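Purified P. pyralis luciferase (10nM final) with 10uM D-luciferin and 10uM ATP (Km levels) in 50mM Tris acetate pH 7.5, 10mM Mg acetate, 0.01% Tween-20, 0.05% BSA; qHTS 6-point titration, ~60 µM downward; luminescence read.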
Rab9 promoter act: activators of Rab9 promoter; Huh7 Rab9 promoter-luciferase reporter, luminescence, 24 h; Potency, µM (doses to about 9.22 µM), without a hit: top-dose activation, negative = inhibition, usual class: activators; 2.8% of 320,000 active; also: % of control where 0% means no effect; nearly all actives have a fitted effect of over 60% in size
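Huh7 cells stably carrying a Rab9 promoter-luciferase reporter, 1500 cells per well in OP-MEM I with 10% FBS, treated with compound 24 hours at 37C. Luciferase activity read by luminescence after 10 minutes with Amplite reagent.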
* marks the source's active call; other numbers are inactive results; ? = inconclusive; . = no result shown; [ ] = dose if it differs, or a comment. The list is not random: actives were taken first. Their share in the collection is about 7.5%. Calls follow the shape of the dose curve; as a rule, active = well fitted curve in the direction sought with a large enough effect; inconclusive = small, poorly fitted or top-dose-only effect, or another doubt; inactive = no such curve, though single readings can be large; an effect the other way counts as inactive or inconclusive. Potency is read from the fitted curve at half-maximal effect.

SMILES	KinaseGlo FLuc	ELG1 genotox	NPC1 prom act	SMN2 splice enh	FLuc modulator	Rab9 promoter act
Nc1c(-c2ccccc2)cnc2ncnn12	-4%	2%	0%	-2%	1%	-7%
CC(C)n1c2ccccc2c2nnc(SCC(=O)Nc3ccccc3C(=O)O)nc21	3%	2%	-1%	-20%	19µM*	1%
Cc1ccc(NC(=O)C(Cc2ccccc2)n2cccc2)cc1C (stereo unspecified)	.	.	.	-17%	-13%	.
COc1ccc(/C=N/Nc2nccnc2Cl)c(OC)c1	13µM*	?	16%	27%	11µM*	?
CN(C)c1ccc(CNC(=O)c2cc(S(=O)(=O)N3CCOCC3)cn2C)cc1	.	-3%	0%	.	4%	3%
Cc1occc1C(=O)N/N=C/c1ccc(Br)s1	-28%	?	?	.	15µM*	2.8µM*
Cc1[nH]n(C(N)=S)c(=O)c1N=Nc1ccc(S(=O)(=O)N2CCCC2)cc1	0%	1%	-2%	10%	19µM*	13%
C=CCn1c(COc2ccccc2)nnc1SCC(=O)Nc1ccc2c(c1)OCCO2	-8%	4%	-6%	-2%	-8%	3%
COc1ccc(C(=O)Nc2cccc(C(=O)N3CCCC3)c2)cc1	-1%	?	?	?	15µM*	22%
O=C1N=C(N2CCCC2)S/C1=C\C=C\c1ccccc1	.	1.6µM*	1.6µM*	.	0.85µM*	0.56µM*
NNc1nc(-c2ccccc2Cl)nc2sc3c(c12)CCCC3	2%	?	?	.	0.95µM*	?
O=S(=O)(Nc1nc2c(s1)CCCC2)c1ccc2ccccc2c1	24%	-2%	0%	-41%	1%	-2%
COc1cccc(NC(=O)CCC2CCN(C(=O)c3cncs3)CC2)c1	.	-1%	-5%	.	1%	13%
O=C(O)/C=C/c1cnn(-c2ccccc2)c1	-9%	-4%	?	2µM*	1.5µM*	0.45µM*
Cc1cc(C)c2c(=O)cc(C(=O)Nc3ccc(C)c(Cl)c3)oc2c1	.	.	.	7%	-4%	.
CCCCCCCCCCCCCCCC(=O)O[C@H](CC(=O)O)C[N+](C)(C)C	0%	.	.	.	.	.
COc1ccc(N(CC(=O)NC2CCCC2)C(=O)Cn2nnc(-c3ccc(OC)c(OC)c3)n2)c(OC)c1	.	1%	1%	.	0%	3%
CC1(C)CNc2cc([N+](=O)[O-])ccc2S1	1%	?	?	14%	27µM*	?
O=C(Nc1ccc(C(=O)N2CCN(c3ccccc3)CC2)cc1)c1nsc2ccccc12	.	.	.	.	5.4µM*	.
O=C(NN1C(=O)c2ccccc2C1=O)c1ccncc1	2%	1%	-4%	7%	-2%	-4%
Cc1ccc(-n2cnc3cc(C(=O)NCc4ccc(F)cc4)ccc32)c(C)c1	.	.	.	.	-1%	.
C/C(=N\Nc1ccc(F)cc1F)c1ccccc1O	1%	?	2%	7%	19µM*	12%
CC(C)c1nc2cc3ccccc3cc2[nH]1	-2%	3%	13%	-22%	19µM*	19%
CC#CC(=O)N1CCCC(Cc2cccc(OC)c2)(C(=O)OCC)C1 (stereo unspecified)	.	16%	?	.	24µM*	?
Fc1ccccc1OCCSc1nnnn1-c1ccccc1	-5%	10µM*	2.5µM*	3.2µM*	3µM*	?
COc1cccc(-n2cnc3scc(-c4cccs4)c3c2=O)c1	2%	-3%	3%	-7%	-2%	1%
CC(CNC(=O)C1CCN(C(=O)N2CCOc3ccc(Cl)cc32)CC1)c1ccccc1 (stereo unspecified)	.	.	.	.	-20%	.
COc1ccc(CCNC(=O)CCc2cn(Cc3ccc(C)cc3)c3ccccc23)c(OC)c1OC	.	.	.	.	-9%	.
Clc1cccc(N/N=C/c2ccc(N3CCOCC3)cc2)c1	1%	15%	?	?	13µM*	?

High-throughput results from PubChem BioAssay.
